The structures appear in SMILES notation.

This test relates to Human papillomavirus type 1a E7 protein (residues 1-88). In words: HPV1a E7 small-molecule binders, primary screen, biochemical, small-molecule microarray, residues 1-88, 635 nm (AID 1129). The conditions noted are these: small-molecule microarray binding, fluorescence 635 nm; higher = more signal.
For the compound `Cc1ccc(S[C@]2(C(=O)NCC(F)(F)F)CC(=O)N(Cc3ccccc3)[C@@H]2c2ccc(CO)cc2)cc1`, the composite z-score amounted to 0.389.
As to `O=C1O[C@@H](c2ccccc2)[C@@H](c2ccccc2)N2[C@@H](c3ccccc3OCCO)[C@]3(C(=O)Nc4ccccc43)[C@@H](C(=O)NC[C@H](O)c3ccccc3)[C@H]12`, the composite z-score was 1.19.
`COc1ccc([Si](C)(C)[C@@H]2[C@@H](CC(=O)N3CCC[C@H]3CO)O[C@]3(C(=O)N(Cc4ccc(N5C(=O)c6cccc7cccc5c67)cc4)c4ccccc43)[C@H]2C)cc1`: the composite z-score came out at 1.2.
For `O=C1NC(=O)C2C1C=CC(C(O)c1ccc(Br)cc1)N2Nc1ccccn1` (stereo not given) the value was 0.173; for `O=C1C2C=CC(C(O)c3cc(C(F)(F)F)cc(C(F)(F)F)c3)N(Nc3ccc([N+](=O)[O-])cc3)C2C(=O)N1c1ccccc1` (stereo not given), 1.24.
For `O=C1O[C@@H](c2ccccc2)[C@@H](c2ccccc2)N2[C@@H](c3ccccc3OCCO)[C@]3(C(=O)Nc4ccc(C#CCCO)cc43)[C@@H](C(=O)Nc3nc4ccccc4s3)[C@H]12` the value was 1.21; for `COc1ccccc1CN1C(=O)c2ccccc2[C@](Cc2ccccc2I)(C(=O)NC(C)C)[C@@H]1c1ccc(CO)cc1`, 1.24; for `COC(=O)C(CC#Cc1ccc2c(c1)[C@]1(C(=O)N2)[C@H](C(=O)O)[C@H]2C(=O)O[C@H](c3ccccc3)[C@H](c3ccccc3)N2[C@@H]1c1ccccc1OCCO)C(=O)OC`, 1.24.
Next, `CC(C)NC(=O)[C@@]1(C)c2ccccc2C(=O)N(C(C)C)[C@H]1c1ccc(CO)cc1`: -0.259; `NCCCCCCNC(=O)[C@@H]1C[C@@H]2C(=O)N3CCC[C@H]3C(=O)N2[C@@H]1c1ccc(O)cc1`: 1.18.

Source of the values: PubChem BioAssay.
